Source: PubChem BioAssay (EPA / NIEHS)
More than one record can exist for a structure, and the calls need not agree. Activity calls are given as the source filed them. The calls were made as follows: active = hit-call score of the fitted dose curve at least 0.9, where 1 is the maximum; inactive = score below 0.9.

Test: CCTE_Shafer_MEA_dev_network_spike_duration_std: CCTE's Neural Network Formation Assay for Standard Deviation of Network Spike Duration, Shafer Lab (AID 2284052);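 also: hits are decreases in network spike duration SD versus DMSO vehicle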
Description: CCTE_Shafer_MEA_dev assay is conducted using Axion Biosystems 48 well microelectrode array (MEA) plates and Maestro recording system. Each well of the MEA plate contains a grid of 16 microelectrodes embedded in the culture surface. Electrically active cells, such as neurons, can be cultured over the electrodes, and electrical activity in these cells can be recorded extracellularly. The spontaneous firing of neurons is captured from each electrode on a microsecond timescale providing both temporally and spatially precise data. […] The CCTE_Shafer_MEA_dev assay uses primary cultures of rat cortical neurons. Recordings are made on days post-plating 5, 7, 9 and 12. As these cultures mature over time, neural networks develop functional activity and form cohesive networks in which electrical activity can be highly coordinated. CCTE_Shafer_MEA_dev_network_spike_duration_std is 1 of 19 assay components of the CCTE_Shafer_MEA_dev assay. It measures the standard deviation of the duration of network spikes (temporally-clustered groups of action potential firing across multiple electrodes) during a recording in a microelectrode array (MEA) using Axion Biosystems Maestro 768 channel amplifier with the AxIS adaptive spike detector. To collapse across multiple recordings made on days post-plating 5, 7, 9 and 12, the trapezoidal area-under-the-curve of the component is calculated.Data from the assay component CCTE_Shafer_MEA_dev_network_spike_duration_std was analyzed into 1 assay endpoint. This assay endpoint, CCTE_Shafer_MEA_dev_network_spike_duration_std, was analyzed in the negative analysis fitting direction relative to DMSO as the negative control and baseline of activity. Using a type of functional reporter, gain or loss-of-signal activity can be used to understand electrical activity.
On the day prior to culture, each well was coated thoroughly with 150 uL of 0.05% polyethyleneimine (PEI, Sigma Cat P3143) in 50 mM HEPES (Sigma Cat H7523) at a pH of 8. The plate was incubated at 37C for one hour. PEI was rinsed out with 500 uL of sterile water three times. Plates were stored at 4C until the day of culture. This culture was plated at a seeding density of 1.5 x 10^5 cells/well on a 48-well MEA plate, prepared as described above. Cells were administered via a 25 uL media/laminin ([…]; Sigma Cat L2020-1MG) drop directly onto the microelectrode array, as adding the cells with the laminin results in better attachment than pre-coating with laminin. After 2 hours, an additional 475 uL of cortical media was added and the cells returned to the incubator. Exposure starts at day 0 of plating and is continued over twelve days of network development until the experiment is terminated. Cells are fed with fresh medium on DIV 5 and 9, following the recordings on those days. The entire volume of media in the well is exchanged and any vehicle or compound treatment is renewed. Complete details are found in OP-NHEERL/ISTD/SBB/TJS/2015-03-r0 (available on request, email shafer.tim@epa.gov). Measurement of the electrical activity is non-invasive, and recordings can be made from the same plate over multiple different days of the culture. In cortical neurons, this allows for the measurement of extracellular action potentials over the period during which networks form in the MEA plate.
With CCOP(=S)(OCC)Oc1nc(Cl)c(Cl)cc1Cl the AC50 was 22700 nM (active) and the outcome was “inactive”. With O=C(O)C(F)(F)C(F)(F)C(F)(F)C(F)(F)C(F)(F)C(F)(F)F the outcome was “inactive”. With Cn1sc(Cl)cc1=O the AC50 was 1840 nM (active). With CC(=O)[O][Hg][c]1ccccc1 the AC50 was 11.2 nM (active). For O=C1C2(Cl)C3(Cl)C4(Cl)C(Cl)(Cl)C5(Cl)C3(Cl)C1(Cl)C5(Cl)C24Cl (configuration not stated), the AC50 was 28 nM (active). For CC(C)(C)c1cc(O)ccc1O, the outcome was “inactive”. With O=C(O)C(F)(F)C(F)(F)C(F)(F)C(F)(F)C(F)(F)C(F)(F)C(F)(F)C(F)(F)C(F)(F)C(F)(F)F the outcome was “inactive”. In the case of COP(=O)(OC)O/C(=C\Cl)c1cc(Cl)c(Cl)cc1Cl, the outcome is reported as “inactive”. In the case of C=C(C)C(=O)[O][Sn]([CH2]CCC)([CH2]CCC)[CH2]CCC, the AC50 is reported as 13 nM (active). For CCC(=O)C(CC(C)N(C)C)(c1ccccc1)c1ccccc1 (configuration not stated), the outcome was “inactive”. With ClC1(Cl)C2(Cl)C3(Cl)C4(Cl)C(Cl)(Cl)C5(Cl)C3(Cl)C1(Cl)C5(Cl)C24Cl (configuration not stated) the AC50 was 1030 nM (active).
